The values that follow come from PubChem BioAssay.

The structures appear in SMILES notation. The source made the active and inactive calls.

Assay [1] concerns Human papillomavirus type 1a protein E7 (residues 44-93). Put plainly: small molecules binding HPV E7 44-93 – biochemical, small-molecule microarray, residues 44-93, 635 nm fluorescence, primary screen (AID 1108).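 Note: E7 fragment applied at 1 µg/mL in TBST for 1 h at 4 C; score combines spot fluorescence with its signal to noise ratio.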 Particulars: fluorescence 635 nm, higher = more signal.
Assay [2] can be described thus: hepatitis C replication reporter changes, two-sided – Huh7 cells, luciferase reporter, HCV replication inhibitor project, primary screen (AID 1109).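 Note: huh7 hepatoma cells harbouring a luciferase neomycin HCV replicon reporter; luciferase luminescence as measure of HCV replicon replication; test concentration not given here.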 Conditions: Huh7 HCV replicon luciferase reporter, 48 h; higher = more signal.
The target of assay [3] is Left-right determination factor 2 (Homo sapiens) (UniProt O00292). Briefly: small molecules binding LEFTY2 protein – biochemical, small-molecule microarray, 635 nm fluorescence scan, primary screen (AID 1110). Conditions: higher = more signal.
Assay [4] deals with Calmodulin-1 (Homo sapiens) (UniProt P0DP23). Briefly: small molecules binding calmodulin-1 with EGTA – biochemical, small-molecule microarray, Cy5-labelled CALM1, profiling panel (AID 1111).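 Note: labelled calmodulin applied in Tris saline Tween buffer holding calcium plus EGTA and DTT.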 Conditions: Cy5-CALM1 binding fluorescence, higher = more signal.
Assay [5] shares this target. Put plainly: small molecules binding Ca-loaded calmodulin-1 – biochemical, small-molecule microarray, Cy5-labelled CALM1, plus calcium, artefact control for SMM control-protein annotation, profiling panel (AID 1112).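 Note: score merges spot fluorescence with signal to noise from triplicate slides.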 Particulars: Cy5-CALM1 binding fluorescence, higher = more signal.
The nature of assay [6]: probe aWnt5a binding to arrayed compounds – biochemical, biotinylated probe, 635/667 nm fluorescence, primary screen (AID 1113).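 Note: score merges 667 nm fluorescence intensity with signal-to-noise per printed feature.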 Conditions: small-molecule microarray, higher = more signal.
The nature of assay [7]: probe aShh binding to arrayed compounds – biochemical, biotinylated probe, 635/667 nm fluorescence, primary screen (AID 1114).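 Note: probe is biotin-labelled aShh protein from a stem cell growth factor screen; measures binding of labelled protein to compounds printed on the slide; score merges feature fluorescence at 667 nm with signal-to-noise.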 Particulars: small-molecule microarray, higher = more signal.
Assay [8] can be described thus: probe aNog binding to arrayed compounds – biochemical, biotinylated probe, 635/667 nm fluorescence, primary screen (AID 1115).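 Note: probe is biotinylated aNog protein used at 0.15 µg/mL for 1 h at 4 C; z-score combines 667 nm fluorescence of each spot with its signal to noise.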 Conditions: small-molecule microarray, higher = more signal.
Assay [9] addresses Torsin-1A-interacting protein 1 (Homo sapiens) (UniProt Q5JTV8). Briefly: compound microarray binding of lysate hLAP1 – cell lysate, small-molecule microarray, COS7 lysate, 635/667 nm fluorescence, primary screen (AID 1116). Conditions: 635 nm fluorescence, higher = more signal.
The target of assay [10] is Alpha-bungarotoxin (Bungarus multicinctus) (UniProt P60615). Briefly: compounds binding labelled alpha-BTX control protein – biochemical, small-molecule microarray, Alexa647 label, 635/667 nm fluorescence, artefact control for SMM control protein annotation, profiling panel (AID 1117). Particulars: alpha-BTX-A647 binding fluorescence, higher = more signal.
Assay [11] addresses Albumin (Bos taurus) (UniProt P02769). Briefly: compounds binding labelled BSA control protein – biochemical, small-molecule microarray, Alexa647 label, 635/667 nm fluorescence, artefact control for SMM control protein annotation, profiling panel (AID 1118).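 Note: score merges 667 nm emission intensity and signal-to-noise per printed compound spot.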 Conditions: BSA-A647 binding, fluorescence 635 nm, higher = more signal.
Assay [12] can be described thus: probe aXIP binding to arrayed compounds – biochemical, NeuroSMM set, 635/667 nm fluorescence, primary screen (AID 1119).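 Note: probe is the protein aXip251-270 applied at 1 µg/mL to compound-printed slides; binding of probe to printed compounds measured as 667 nm fluorescence plus signal to noise.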 Particulars: small-molecule microarray, higher = more signal, called active from +8 up or from −8 down.
Assay [13] is described as follows: probe aNOTCH3 binding on compound microarray – biochemical, small-molecule microarray, 635/667 nm fluorescence, primary screen (AID 1120).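 Note: probe is a biotin-tagged antibody raised against NOTCH3 rather than NOTCH3 protein; score merges spot fluorescence near 667 nm with spot signal to noise.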 Particulars: higher = more signal.
Assay [14] in a line: probe aNOTCH2 binding on compound microarray – biochemical, small-molecule microarray, 635/667 nm fluorescence, primary screen (AID 1121).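 Note: score merges feature fluorescence read at 667 nm with its signal to noise.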 Conditions: higher = more signal.
The target of assay [15] is Carbonic anhydrase 2 (Homo sapiens) (UniProt P00918). Briefly: compounds binding carbonic anhydrase 2 – biochemical, small-molecule microarray, Alexa647-labelled CAII, profiling panel (AID 1122). Particulars: CAII-A647 binding fluorescence, higher = more signal.
Assay [16] can be described thus: COS7 lysate on small-molecule microarray, probe aHis, 635 nm (AID 1123).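 Note: z-score combines 667nm fluorescence intensity with signal-to-noise per printed compound spot.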 Particulars: COS7 cell lysate, fluorescence, higher = more signal.
Assay [17] is described as follows: probe aLAP1 signal on lysate-treated microarray – cell lysate, small-molecule microarray, COS7 lysate, primary screen (AID 1124).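 Note: lysate comes from COS7 cells expressing LAP1 and is applied at 0.3 µg/mL; score merges spot fluorescence near 667 nm with signal-to-noise over triplicate slides.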 Particulars: probe aLAP1, fluorescence, higher = more signal.
The test system of assay [18] is Sam68 (KHDRBS1). Put plainly: compounds binding KHDRBS1 protein – biochemical, small-molecule microarray, 635 nm fluorescence, primary screen (AID 1125).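 Note: score merges 667 nm channel intensity with signal to noise over triplicate slides.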 Particulars: higher = more signal.
Assay [19] relates to Chordin-like protein 2 (CHRDL2). Briefly: compounds binding chordin-like 2 – biochemical, small-molecule microarray, 635 nm fluorescence, primary screen (AID 1126).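 Note: printed compound slides probed with Chrdl2 protein at 4 µg/mL for 1 h at 4 C; score merges 667 nm emission intensity with signal to noise over three replicate slides.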 Particulars: fluorescence 635 nm, higher = more signal.
For assay [20], the target named is Concanavalin-A (Canavalia ensiformis) (UniProt P02866). Briefly: compounds binding concanavalin A lectin – biochemical, small-molecule microarray, Alexa647 label, 635 nm, artefact control for SMM control protein annotation, primary screen (AID 1127).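 Note: z combines 667 nm emission intensity with signal-to-noise across three replicate slides.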 Particulars: ConA-A647 binding fluorescence, higher = more signal.
Concanavalin-A (Canavalia ensiformis), sequence (P02866 whole entry, looked up): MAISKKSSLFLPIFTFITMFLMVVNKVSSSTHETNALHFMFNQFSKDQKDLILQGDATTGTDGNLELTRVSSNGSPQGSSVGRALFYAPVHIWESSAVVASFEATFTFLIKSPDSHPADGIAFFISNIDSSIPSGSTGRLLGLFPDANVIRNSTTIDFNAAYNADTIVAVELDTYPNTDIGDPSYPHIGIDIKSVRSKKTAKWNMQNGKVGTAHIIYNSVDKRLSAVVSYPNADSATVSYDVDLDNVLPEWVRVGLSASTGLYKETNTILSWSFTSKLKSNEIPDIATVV

Left-right determination factor 2 (Homo sapiens), sequence (O00292 whole entry, looked up): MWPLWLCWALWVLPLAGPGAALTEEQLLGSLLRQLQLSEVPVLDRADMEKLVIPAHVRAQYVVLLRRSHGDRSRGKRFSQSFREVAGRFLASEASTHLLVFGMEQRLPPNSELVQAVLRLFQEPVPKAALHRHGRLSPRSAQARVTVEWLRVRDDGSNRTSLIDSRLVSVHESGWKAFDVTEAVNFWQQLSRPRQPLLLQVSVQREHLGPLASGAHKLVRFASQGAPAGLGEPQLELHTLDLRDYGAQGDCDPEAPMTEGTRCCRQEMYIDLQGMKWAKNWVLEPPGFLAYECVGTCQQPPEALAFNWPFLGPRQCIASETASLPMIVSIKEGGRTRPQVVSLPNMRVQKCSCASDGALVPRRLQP
Torsin-1A-interacting protein 1 (Homo sapiens), sequence (Q5JTV8 whole entry, looked up): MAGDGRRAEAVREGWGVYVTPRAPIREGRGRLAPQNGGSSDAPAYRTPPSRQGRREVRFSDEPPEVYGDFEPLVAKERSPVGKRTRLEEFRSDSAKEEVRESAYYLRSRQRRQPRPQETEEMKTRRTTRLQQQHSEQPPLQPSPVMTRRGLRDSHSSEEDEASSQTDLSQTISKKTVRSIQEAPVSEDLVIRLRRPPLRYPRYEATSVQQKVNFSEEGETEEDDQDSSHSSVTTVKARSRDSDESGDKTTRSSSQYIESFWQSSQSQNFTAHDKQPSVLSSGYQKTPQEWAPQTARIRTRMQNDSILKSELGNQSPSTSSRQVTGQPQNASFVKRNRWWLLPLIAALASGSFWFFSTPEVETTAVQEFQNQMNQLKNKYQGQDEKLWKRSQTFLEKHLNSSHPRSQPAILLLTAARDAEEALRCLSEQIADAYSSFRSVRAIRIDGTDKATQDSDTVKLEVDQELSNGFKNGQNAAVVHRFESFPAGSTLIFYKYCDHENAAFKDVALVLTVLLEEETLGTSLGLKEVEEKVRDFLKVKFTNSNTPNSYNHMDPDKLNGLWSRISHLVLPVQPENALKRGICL
Albumin (Bos taurus), sequence (P02769 whole entry, looked up): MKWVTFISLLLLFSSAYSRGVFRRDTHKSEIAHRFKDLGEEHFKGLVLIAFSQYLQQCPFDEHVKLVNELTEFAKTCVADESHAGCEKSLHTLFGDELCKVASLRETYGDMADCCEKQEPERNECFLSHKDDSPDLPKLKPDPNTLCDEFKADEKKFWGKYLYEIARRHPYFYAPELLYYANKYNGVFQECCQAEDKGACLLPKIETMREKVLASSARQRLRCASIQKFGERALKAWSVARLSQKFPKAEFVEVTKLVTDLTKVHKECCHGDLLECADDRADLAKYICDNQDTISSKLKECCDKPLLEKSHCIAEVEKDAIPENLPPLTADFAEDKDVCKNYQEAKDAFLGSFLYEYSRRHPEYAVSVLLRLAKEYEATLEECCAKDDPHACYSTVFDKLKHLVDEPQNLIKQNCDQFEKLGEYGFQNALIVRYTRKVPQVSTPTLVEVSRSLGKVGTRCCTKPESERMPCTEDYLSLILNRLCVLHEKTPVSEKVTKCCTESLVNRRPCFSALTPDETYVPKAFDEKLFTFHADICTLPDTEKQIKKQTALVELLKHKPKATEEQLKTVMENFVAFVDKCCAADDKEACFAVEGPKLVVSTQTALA
Alpha-bungarotoxin (Bungarus multicinctus), sequence (P60615 whole entry, looked up): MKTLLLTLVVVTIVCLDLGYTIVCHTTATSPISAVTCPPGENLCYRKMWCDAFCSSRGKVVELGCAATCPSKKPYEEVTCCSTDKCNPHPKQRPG

Take `OC[C@H]1O[C@H](C#Cc2ccccc2)C=C[C@@H]1O`: the composite z-score in [1] is 0.0191; in assay [3] it was 0.484; in [4], -0.12; in assay [5], -0.644; in assay [6], 0.0251; in [7], 0.0141. The composite z-score in assay [8] was -0.0125; in assay [9], -0.0177; in assay [10], 0.42; in assay [11] it was 0.475; in [13], -0.0647; in assay [14] it was -0.101. Further, the composite z-score is -0.0795 in assay [15]; 0.171 in assay [16]; -0.647 in assay [17]; 0.0701 in assay [18]; 0.622 in [19]; 0.341 in assay [20]. Further, the z-score in [2] was -0.125. Besides, the composite Z-score in assay [12] was 0.131 (inactive).

Consider `C[C@@H]1CC[C@H]2C(=O)O[C@@H](CN=[N+]=[N-])CN2[C@H]1c1ccc(Br)cc1`, for which the composite z-score in [1] is 1.23; in assay [3], 0.672; in [4] it was 0.169; in [5] it was -0.425; in assay [6], -0.262; in assay [7], -0.32. The composite z-score is -0.571 in assay [8]; 0.0942 in assay [9]; 0.601 in [10]; 0.677 in assay [11]; -0.0343 in [13]; -0.0287 in [14]. Moreover, the composite z-score in assay [15] was 0.236; in assay [16], 1.02; in assay [17], 0.373; in [18], 1.12; in [19], 0.526; in assay [20], 1.07. In addition, the z-score in [2] was -4.98. Also, the composite Z-score in assay [12] was -0.283 (inactive).

Turning to `O=C1C[C@H](c2ccccc2)[C@H](c2ccc(Br)cc2)O1`, the composite z-score is 0.12 in [1]; 0.603 in assay [3]; -0.649 in [4]; -0.447 in [5]; -0.129 in assay [6]; -0.138 in assay [7]. Further, the composite z-score in assay [8] is -0.35; in assay [9], -0.264; in assay [10], 0.239; in assay [11], 0.275; in [13], -0.182; in assay [14], -0.117. In addition, the composite z-score in assay [15] is -0.202; in [16] it was -0.652; in [17] it was -1.07; in [18] it was -0.179; in assay [19] it was 0.143; in [20] it was -0.394. The molecule also displayed a z-score in assay [2] of 0.588. In addition, the composite Z-score in [12] was 0.372 (inactive).

On to `CC(C)=CCCC(C)=CCON=C1C[C@@H](O)[C@@H](O)[C@@H]2[C@@H]3C(=O)N(C4CCCCC4)C(=O)[C@@H]3CC[C@H]12`, for which the composite z-score in [1] is 0.684; in assay [3], 0.594; in assay [4] it was -0.432; in [5], -1.2; in [6] it was -0.0425; in assay [7], -0.0904. The composite z-score was -0.341 in assay [8]; -0.0853 in assay [9]; 0.713 in assay [10]; -0.207 in assay [11]; -0.0784 in assay [13]; -0.164 in assay [14]. The composite z-score in assay [15] stood at 0.106; in [16], 0.0252; in [17] it was 0.514; in assay [18], 1.07; in assay [19], 1.07; in assay [20] it was 0.48. In addition, in assay [2], the z-score was -0.127. In [12], the composite Z-score was 1.59 (inactive).

In the case of `COC(=O)[C@H](C)NC(=O)CCC1CC(OC(=O)NCc2ccc3c(c2)OCO3)CC2(CCCC(COC(=O)NCCC(C)C)O2)O1` (stereo not given in full), the composite z-score in assay [1] was 1.37; in assay [3] it was 0.694; in assay [4], -0.107; in [5], -0.682; in [6], -0.0977; in [7] it was -0.0553. Further, the composite z-score is -0.0047 in assay [8]; 0.302 in [9]; 1.48 in assay [10]; 0.492 in [11]; 0.0488 in assay [13]; -0.114 in assay [14]. Moreover, the composite z-score in assay [15] is 0.226; in assay [16], 0.891; in assay [17] it was -0.308; in assay [18], 1.31; in [19], 0.0784; in assay [20], 0.0667. Further, the z-score in [2] was -0.166. Besides, the composite Z-score in [12] is -0.436 (inactive).
